An excerpt weighted towards active compounds, which were near 6.1% of everything screened.
TGFb inhibitor: qHTS for Inhibitors of TGF-b; HepG2 CAGA-GFP TGF-b/SMAD3 reporter, GFP fluorescence, 18 h; TGF-beta stimulated, 500 pg/mL final; Potency, µM (doses to about 46.1 µM), inactives show top-dose activity, negative = inhibition, actives largely listed as inhibitors; 1.2% of 410,000 active; AID 588855, 2011; also: % is scaled to controls: 0 for no effect and ±100 for the full control effect; nearly all actives have a fitted effect of over 65% in size
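HEPG2 CAGA-GFP cells (1000/well, DMEM with 1% FBS) were pre-incubated 2 h at 37 degrees C, given compound by pin tool, then stimulated with TGF-beta at 500 pg/mL final for 18 h before per-cell GFP fluorescence imaging.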
ATXN2 expr inh: Primary qHTS for Inhibitors of ATXN expression; Potency, µM (series often up to 57 µM), without a hit: top-dose activity change, negative = inhibition, usual class: inhibitors; HEK-293 ATXN2-luciferase reporter, luminescence, 24 h; 0.72% of 360,000 active; AID 1745845, 2022; also: % is scaled to controls: 0 for no effect and ±100 for the full control effect; nearly all actives have a fitted effect of over 55% in size
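qHTS (up to 57 uM final) was run with 24 h compound exposure of reporter cells at 37 °C. Each well was multiplexed: SteadyGlo luminescence measured ATXN2-luciferase expression after a fluorogenic Gly-Phe-AFC viability readout (25 uM final).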
RORgamma inh: qHTS for inhibitors of ROR gamma transcriptional activity; Nuclear receptor ROR-gamma (Mus musculus), P51450; Drosophila S2 Gal4-RORgamma UAS-luciferase reporter, 20 h; Potency, µM (highest dose often 53.6 µM), for the others: at the top dose activity change, negative = inhibition, usual class: inhibitors; 5.4% of 310,000 active; also: % is scaled to controls: 0 for no effect and ±100 for the full control effect; nearly all actives have a fitted effect of over 60% in size
Target sequence (P51450 whole entry, looked up, the tested form may be a part): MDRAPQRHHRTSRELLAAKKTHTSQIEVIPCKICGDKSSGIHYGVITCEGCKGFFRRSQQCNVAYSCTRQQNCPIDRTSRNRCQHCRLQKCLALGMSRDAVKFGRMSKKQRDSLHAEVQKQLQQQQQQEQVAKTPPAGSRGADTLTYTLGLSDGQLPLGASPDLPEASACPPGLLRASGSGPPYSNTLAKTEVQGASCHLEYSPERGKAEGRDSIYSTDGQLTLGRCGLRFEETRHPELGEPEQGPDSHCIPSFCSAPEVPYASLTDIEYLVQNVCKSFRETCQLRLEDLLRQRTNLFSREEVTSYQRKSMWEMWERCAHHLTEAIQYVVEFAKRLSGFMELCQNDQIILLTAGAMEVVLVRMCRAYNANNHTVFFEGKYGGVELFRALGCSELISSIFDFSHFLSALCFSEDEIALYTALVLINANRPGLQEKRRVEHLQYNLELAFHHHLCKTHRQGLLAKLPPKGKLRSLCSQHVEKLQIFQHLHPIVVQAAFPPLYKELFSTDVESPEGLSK
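ROR gamma transcriptional activity was tracked as Gal4-UAS luciferase output in stably transfected Drosophila Schneider cells, with compound added 1 hr before 700 uM copper sulfate induction and a 20 hr ambient-temperature incubation.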
HepG2 tox: qHTS for Inhibitors of TGF-b: Cytotox Counterscreen; HepG2 CAGA-GFP viability, ATP luminescence, 18 h; 0.76% of 410,000 active; Potency, µM (series often up to 46.1 µM), without a hit: top-dose activity change, negative = cytotoxicity, most hits filed as cytotoxic
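CellTiter-Glo luminescence gave cytotoxicity after 18 hours at 37 degrees C. The cells were HepG2 CAGA-GFP in 1% FBS DMEM, stimulated with 500 pg/mL TGF-beta after compound addition. %Activity was normalised to no-cell wells (complete cell-killing) and DMSO (no toxicity), and curves were fitted and classified.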
Gal4-VP16 FLuc: VP16 counterscreen qHTS for inhibitors of ROR gamma transcriptional activity; Drosophila S2 Gal4-VP16 UAS-luciferase, luminescence, 20 h; Potency, µM (series often up to 53.6 µM), inactives show at the top dose activity, negative = inhibition, usual class: inhibitors; 3.5% of 310,000 active; AID 2546, 2010;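 also: Gal4-VP16 expression switched on by copper sulfate through the metallothionein promoter; % is scaled to controls: 0 for no effect and ±100 for the full control effect; nearly all actives have a fitted effect of over 50% in size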
S2 tox: Viability Counterscreen for Primary qHTS for Inhibitors of ATXN expression | S2 cells (HEK-293 line with an ATXN2-luciferase reporter) viability, CellTiter-Fluor protease fluorescence, 24 h | Potency, µM (top dose mostly 56.7 µM), hits mostly cytotoxic | 0.49% of 400,000 active; also: nearly all actives have a fitted effect of over 40% in size
The depositor's hits bear a star; i = inactive; u = inconclusive; x = not tested or not shown; [ ] = dose if it differs, or a comment. Calls follow the shape of the dose curve; as a rule, active = well fitted curve in the direction sought with a large enough effect; inconclusive = small, poorly fitted or top-dose-only effect, or another doubt; inactive = no such curve, though single readings can be large; an effect the other way counts as inactive or inconclusive. Potency is read from the fitted curve at half-maximal effect.

SMILES	TGFb inhibitor	ATXN2 expr inh	RORgamma inh	HepG2 tox	Gal4-VP16 FLuc	S2 tox
NCCCCCCCCCCNS(=O)(=O)c1cccc2c(Cl)cccc12	u	x	u	-102.5%	31.6µM*	x
COc1ccc(Br)cc1C1C2C=CCCC2(C)C(=O)N1Cc1ccccc1 (configuration not stated)	u	x	u	-29.0%	u	x
CCc1cccc(CC)c1NC(=S)Nc1ccccc1	-0.7%	-15.7%	12.6µM*	-4.9%	u	i
Cc1sc2ncnc(N3CCN(CCOc4ccc(Cl)cc4)CC3)c2c1C	-11.6%	u	u	-34.2%	3.55µM*	i
N#CC1=C(N)N2C(=C(C#N)C1c1ccccc1)Sc1ccccc12 (configuration not stated)	x	x	-5.2%	x	10.3%	x
CCc1cc(SC#N)cc(C)c1N	u	x	-10.2%	-0.5%	-12.8%	i
CN1CCN(S(=O)(=O)c2ccc(Sc3nnnn3-c3ccccc3)c([N+](=O)[O-])c2)CC1	u	u	7.08µM*	-47.5%	u	x
O=C(Nc1cccc([N+](=O)[O-])c1)c1ccc([N+](=O)[O-])o1	u	x	x	-63.3%	x	u
c1csc(-c2nc3ccccn3c2NC2CCCCC2)c1	2.4%	-18.3%	10µM*	-0.9%	-15.6%	i
O=[N+]([O-])c1ccccc1/C=C/C=N/n1c(-c2cc(-c3ccccc3)n[nH]2)n[nH]c1=S	-19.0%	-37.8%	u	-19.6%	-19.5%	i
O=C(c1ccccc1)c1nc[nH]c1C(=O)Nc1ccccc1	5.1%	-19.8%	0.708µM*	-2.2%	1.58µM*	i
O=C(Cc1ccc(NC(=O)N2CCCCc3ccccc32)cc1)Nc1ccccc1Br	-23.5%	-18.5%	x	-12.0%	x	i
S=C1NCCc2ccccc2C1c1ccccc1 (configuration not stated)	-5.7%	-16.7%	0.224µM*	-2.4%	0.159µM*	i
Cc1ccc(OCC(=O)Nn2c(C)nc3ccccc3c2=O)c(C(C)C)c1	-25.8%	-13.4%	-18.8%	-6.2%	22.4µM*	i
COc1cccc([C@@H]2Oc3ccc(Br)cc3C[C@H]2OC(=O)Nc2cc(OC)c(OC)c(OC)c2)c1	x	x	8.2%	x	-9.2%	x
CC1CCN(C(=O)c2[nH]cnc2C(=O)N[C@@H](CCCCNC(=O)OC(C)(C)C)C(=O)OC(C)(C)C)CC1	-22.0%	-7.8%	-44.9%	-13.5%	-20.4%	i
CCC(=O)NCc1nc(-c2cccc(NC(=O)c3ccc(C)s3)c2)oc1C	x	x	x	x	x	i
COc1ccc(-c2nc(C)c(CCNC(=O)c3ccco3)s2)cc1	-11.7%	23.3%	x	-29.5%	x	i
CCOc1cccc(C(=O)NC(=S)Nc2cccc(C)c2)c1	u	46.9%	2.51µM*	-51.0%	10µM*	i
COc1ccc(C2=NN(C(N)=S)C(c3ccco3)C2)cc1 (configuration not stated)	0.9%	13.4%	10µM*	-1.8%	u	u
O=c1c2cc(F)ccc2sn1-c1ccccc1Cl	u	u	x	-57.1%	x	22.4µM*
CC1CCN(S(=O)(=O)c2ccc3c(c2)N(CC(=O)NCc2ccccc2Cl)C(=O)CS3)CC1	-22.6%	x	x	-5.2%	x	x
Cc1ccccc1Cc1c(C)nc2nc(SCC(=O)N(C)c3ccccc3)nn2c1C	-27.0%	0.0%	x	-20.6%	x	i
COc1ccc2oc(=N)c(C(=O)Nc3cccc(C)c3C)cc2c1	18.7%	35.9%	3.16µM*	-26.4%	-28.3%	i
O=C(CC1S/C(=N/N=C2CCCCCC2)NC1=O)Nc1ccc(Br)cc1F (configuration not stated)	-30.8%	-11.3%	2.24µM*	-29.8%	5.62µM*	u
SMILES	TGFb inhibitor	ATXN2 expr inh	RORgamma inh	HepG2 tox	Gal4-VP16 FLuc	S2 tox
Cc1nc2cccnc2n1-c1cccc(C(=O)NCc2ccc(OC(C)C)cc2)c1	0.0%	x	x	-20.0%	x	x
CC(C)C[C@H](NC(=O)c1[nH]cnc1C(=O)Nc1ccc(Cl)cc1)C(=O)OC(C)(C)C	u	u	2.82µM*	-55.3%	3.98µM*	28.2µM*
Cc1cc(C)cc(NC(=O)C2CC(=O)N(c3ccccc3)C2)c1 (configuration not stated)	-0.1%	6.9%	x	-0.1%	x	i
COc1ccc(C)cc1Nc1nc2c(S(=O)(=O)c3cccc(Cl)c3)nnn2c2ccsc12	-0.1%	16.0%	x	-6.6%	x	i
COC(=O)c1ccccc1NC(=O)CSc1nc(-c2ccccc2)cc(C(F)(F)F)n1	4.3%	1.9%	x	4.2%	x	i
CCc1cccc(NC(=O)CC2Oc3ccc(C)cc3NC2=O)c1 (configuration not stated)	-7.0%	x	x	-20.1%	x	x
COc1ccc(/C=C2\CN(Cc3ccccc3)C/C(=C\c3ccc(OC)c(O)c3)C2=O)cc1O	5.01µM*	3.98µM*	15.8µM*	-64.1%	u	u
CC(=O)/C(N=Nc1cc(C)ccc1O)=C(\C)O	0.0%	-16.2%	3.16µM*	-16.2%	-3.5%	u
CCC(=O)N1CCc2cc(CNC(=O)c3ccc(F)cc3)ccc21	15.0%	x	x	-37.0%	x	x
Cc1cc(=O)n(Cc2ccc(Cl)cc2)c2c1c(C)nn2-c1ccccc1	1.1%	8.9%	x	2.2%	x	i
COc1ccc(OC)c(NC(=S)N2CCCC2)c1	-6.8%	1.9%	-5.7%	0.9%	2.7%	i
Cc1nc2ccccc2cc1OCc1ccccc1	-21.9%	1.9%	u	-19.0%	u	i
CCc1nc2ccccc2c(=O)n1/N=C/c1ccc(Cl)cc1	-14.5%	-8.7%	x	-63.7%	x	i
CC(C)(C)OC(=O)NCc1ccc(CNC(=O)c2nc[nH]c2C(=O)N2CCN(C(=O)OC(C)(C)C)CC2)cc1	u	u	x	-2.7%	x	17.8µM*
CCn1cc(C(=O)O)c(=O)c2cc(F)c(N3CCN(C(=S)NC(=O)c4cccc(F)c4)CC3)cc21	5.9%	2.6%	2.82µM*	15.3%	3.4%	i
CCNC(=O)c1sc2ncnc(NCCCN3CCOCC3)c2c1C	x	x	x	x	x	i
COc1ccc(OCCNC(=S)Nc2cccc3ccccc23)cc1	u	0.2%	2.82µM*	-1.9%	6.31µM*	i
N#Cc1cc(-c2ccccc2)cnc1Cl	-17.1%	0.5%	u	-21.4%	2.3%	i
COc1ccc2c(c1)CCc1cnc(-n3ncc(C(=O)NCC(C)(C)CN(C)C)c3C)nc1-2	x	x	x	x	x	i
CSc1nc(C(=O)N2CCOc3ccc(CN4CCN(Cc5ccccn5)CC4)cc3C2)cs1	x	x	x	x	x	i
O=C(NC(=S)Nc1ncccn1)c1ccc(Cl)cc1Cl	-16.1%	50.0%	7.08µM*	-30.0%	-0.7%	i
COc1ccccc1NC(=S)NC1CC2CCC1C2 (configuration not stated)	-0.9%	-15.2%	2.24µM*	-3.9%	15.8µM*	i
Oc1c(N=NC(=S)Nc2ccccc2F)c2ccccc2n1Cc1ccc(F)cc1	-23.8%	-40.9%	2.82µM*	-21.4%	3.55µM*	u
